What all share (experiment): NCI-60 one-dose screen, 48 h (100 = growth as untreated, 0 = no growth, -100 = all killed)
One experiment concerns HCT-15 colon. As to conditions: 10 µM unless noted.
The next experiment has as its system HT29 colon. As to conditions: 10 µM unless noted.
In a further experiment the test system is SNB-75 CNS. As to conditions: 10 µM unless noted.
In another experiment the test system is SNB-19 CNS. As to conditions: 10 µM unless noted.
Another experiment relates to U251 CNS. As to conditions: 10 µM unless noted.
The subject of a further experiment is PC-3 prostate. As to conditions: 10 µM unless noted.
For a further experiment, the system named is SK-MEL-5 melanoma. As to conditions: 10 µM unless noted.
The next experiment relates to UACC-62 melanoma. As to conditions: 10 µM unless noted.
The subject of another experiment is LOX IMVI melanoma. As to conditions: 10 µM unless noted.
The test system of another experiment is SK-MEL-28 melanoma. As to conditions: 10 µM unless noted.
In a further experiment the test system is SK-MEL-2 melanoma. As to conditions: 10 µM unless noted.
The subject of another experiment is EKVX NSCLC. As to conditions: 10 µM unless noted.
The test system of another experiment is SN12C renal. As to conditions: 10 µM unless noted.
Another experiment concerns TK-10 renal. As to conditions: 10 µM unless noted.
Another experiment deals with ACHN renal. As to conditions: 10 µM unless noted.
A further experiment has as its system CAKI-1 renal. As to conditions: 10 µM unless noted.
Another experiment concerns A498 renal. As to conditions: 10 µM.
The test system of a further experiment is UO-31 renal. As to conditions: 10 µM unless noted.
The subject of the next experiment is HL-60(TB) leukemia. As to conditions: 10 µM unless noted.
The subject of the next experiment is CCRF-CEM leukemia. As to conditions: 10 µM unless noted.

This is part of a sample that, as a whole, favours compounds with a hit. Of some 83,000 tested, about 20% had one in any assay.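 Interpretation: 100, growth as untreated; towards 0, rising growth inhibition; 0, no net growth; 0 to -100, cell death. Compounds scoring below 10 were considered active.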 Values without a mark were called inactive. The source made the active and inactive calls.

`COc1ccc(N(CC(=O)NCCC[Te]c2ccccc2)C(=O)CCSC2=C(C)C(=O)c3ccccc3C2=O)cc1`: the growth was -15.7% (active) in the experiment with HCT-15 colon; 1.86% (active) in the experiment with HT29 colon; 13.2% in the experiment on SNB-75 CNS; -12.4% (active) in the experiment with SNB-19 CNS; -42.7% (active) in the experiment with U251 CNS; 0.627% (active) with PC-3 prostate. For the same compound, the growth in the experiment with SK-MEL-5 melanoma is -96.7% (active); with UACC-62 melanoma, -25.4% (active); with LOX IMVI melanoma, -50.1% (active); in the experiment with SK-MEL-28 melanoma it was -18.1% (active); in the experiment on SK-MEL-2 melanoma, -49.6% (active); in the experiment with EKVX NSCLC it was -2.22% (active). In addition, the growth with SN12C renal was -8.2% (active); in the experiment on TK-10 renal, 8.99% (active); in the experiment with ACHN renal it was -51.4% (active); with CAKI-1 renal it was -25.5% (active); with A498 renal, -32.2% (active).
Regarding `COC(=O)[C@H](Cc1ccccc1)NC(=O)c1csc([C@@H](C[C@H](C(C)C)N(C)C(=O)[C@@H](NC(=O)[C@H]2CCCN2C)C2CC2)OC(C)=O)n1`, the growth in the experiment with HCT-15 colon is 18.7%; in the experiment on HT29 colon, 8.98% (active); in the experiment with SNB-75 CNS it was 39.2%; with SNB-19 CNS it was 59.5%; with U251 CNS it was 13.3%; in the experiment on PC-3 prostate it was 13.2%. Moreover, the growth was 29.4% with SK-MEL-5 melanoma; 38.2% with UACC-62 melanoma; 16.8% with LOX IMVI melanoma; 51.4% in the experiment on SK-MEL-28 melanoma; 31.2% in the experiment with SK-MEL-2 melanoma; 33.4% in the experiment on EKVX NSCLC. Moreover, the growth is 33% in the experiment on SN12C renal; 41.1% with UO-31 renal; 36.8% with CAKI-1 renal; 13.5% in the experiment with A498 renal; -44.9% (active) in the experiment on HL-60(TB) leukemia.
For `CC(CO)NC1CCCCC1` (stereo not drawn), the growth with HCT-15 colon is 100%; in the experiment with HT29 colon it was 117%; in the experiment on SNB-75 CNS it was 86.9%; in the experiment with SNB-19 CNS it was 102%; in the experiment on U251 CNS, 98.9%; in the experiment with PC-3 prostate it was 105%. For the same compound, the growth was 104% with SK-MEL-5 melanoma; 104% with UACC-62 melanoma; 94.3% in the experiment on LOX IMVI melanoma; 114% in the experiment on SK-MEL-28 melanoma; 110% with SK-MEL-2 melanoma; 102% in the experiment with EKVX NSCLC. Besides, the growth in the experiment on SN12C renal is 111%; with TK-10 renal, 94.9%; in the experiment on ACHN renal, 109%; with CAKI-1 renal it was 109%; in the experiment with A498 renal it was 77.6%; in the experiment on HL-60(TB) leukemia, 116%. Further, the growth in the experiment with CCRF-CEM leukemia was 123%.
On to `COc1cc2c(c(OC)c1OC)-c1ccc([O-])c(=O)cc1[C@@H](NC(C)=O)CC2.COc1cc2c(c(OC)c1OC)-c1ccc([O-])c(=O)cc1[C@@H](NC(C)=O)CC2.[Cu+2]`, for which the growth in the experiment on HCT-15 colon was 15.8%; in the experiment with HT29 colon, 9.61% (active); in the experiment with SNB-75 CNS it was 50.1%; in the experiment with SNB-19 CNS, 25.2%; in the experiment with U251 CNS it was 22.3%; with PC-3 prostate, 35.1%. In addition, the growth with SK-MEL-5 melanoma was 19.2%; with UACC-62 melanoma, 23.5%; in the experiment with LOX IMVI melanoma it was 36.3%; in the experiment on SK-MEL-28 melanoma it was 48.5%; in the experiment with SK-MEL-2 melanoma it was -4.65% (active); with EKVX NSCLC, 62%. Further, the growth in the experiment with SN12C renal was 43.5%; with TK-10 renal, 71.7%; with ACHN renal, 53.6%; with CAKI-1 renal, 34.1%; in the experiment with A498 renal, 14.9%; with HL-60(TB) leukemia it was -44.9% (active). Besides, in the experiment on CCRF-CEM leukemia, the growth is 9.3% (active).
Take `CC12CCC3C(CCC4Cc5[nH]c6ccccc6c5CC43C)C1CCC2O` (stereo not drawn): the growth in the experiment on HCT-15 colon was 33.2%; in the experiment on HT29 colon, 10.7%; in the experiment with SNB-75 CNS, 31.7%; in the experiment with SNB-19 CNS, 28%; with U251 CNS it was 20.1%; in the experiment with PC-3 prostate it was 34.5%. For the same compound, the growth was 2.53% (active) in the experiment on SK-MEL-5 melanoma; 31.8% in the experiment with UACC-62 melanoma; 13.4% in the experiment on LOX IMVI melanoma; 54.8% in the experiment on SK-MEL-28 melanoma; 67.2% in the experiment with SK-MEL-2 melanoma; 56.8% with EKVX NSCLC. In addition, the growth in the experiment with SN12C renal was 42.8%; with TK-10 renal it was 57.3%; in the experiment on ACHN renal it was 48.3%; with CAKI-1 renal, 45.1%; with A498 renal, 31.8%; in the experiment with HL-60(TB) leukemia, -32.9% (active). Also, in the experiment with CCRF-CEM leukemia, the growth was 8.61% (active).
`N#C[Se]Cc1cc(-c2ccccc2)n(-c2ccc(S(N)(=O)=O)cc2)n1`: the growth in the experiment on HCT-15 colon is 4.73% (active); in the experiment on HT29 colon, -27% (active); with SNB-75 CNS it was -38.3% (active); in the experiment on SNB-19 CNS, -100% (active); in the experiment on U251 CNS, -61.2% (active); in the experiment with PC-3 prostate it was -13.1% (active). The growth in the experiment on SK-MEL-5 melanoma is -76.6% (active); with UACC-62 melanoma, -9.79% (active); with LOX IMVI melanoma, -69.4% (active); in the experiment on SK-MEL-28 melanoma it was -58.8% (active); in the experiment on SK-MEL-2 melanoma, -35.9% (active); in the experiment on EKVX NSCLC it was -1.91% (active). In addition, the growth with SN12C renal was 6.49% (active); with TK-10 renal it was -29.7% (active); with ACHN renal, 1.16% (active); with CAKI-1 renal, 0.316% (active); with A498 renal, -61.4% (active); in the experiment on HL-60(TB) leukemia, -44.5% (active). Besides, the growth with CCRF-CEM leukemia was -16.4% (active).
Turning to `C#Cc1ccc2c(c1)C(c1ccccc1)=NCC(=O)N2C`, the growth in the experiment with HCT-15 colon is 26.4%; with HT29 colon, 13.1%; with SNB-75 CNS it was 53.9%; in the experiment on SNB-19 CNS, 46.6%; with U251 CNS, 36.9%; with PC-3 prostate it was 54.4%. Besides, the growth in the experiment on SK-MEL-5 melanoma was 34.7%; in the experiment on UACC-62 melanoma, 31%; in the experiment on LOX IMVI melanoma, 44.4%; in the experiment on SK-MEL-28 melanoma, 59.1%; in the experiment with SK-MEL-2 melanoma, 25.5%; in the experiment on EKVX NSCLC it was 50.2%. For the same compound, the growth in the experiment with UO-31 renal is 67.8%; in the experiment on TK-10 renal, 66.1%; in the experiment on ACHN renal, 52%; with CAKI-1 renal, 51.3%; in the experiment with A498 renal, 26.7%; in the experiment with HL-60(TB) leukemia it was 1.49% (active). Moreover, in the experiment on CCRF-CEM leukemia, the growth was 48.9%.
Take `CCCCNC(c1ccc(Cl)cc1)C(O)c1ccc(Cl)cc1` (stereo not drawn): the growth was 32.7% in the experiment with HCT-15 colon; 4.8% (active) in the experiment on HT29 colon; 61.9% in the experiment with SNB-75 CNS; 54.6% in the experiment on SNB-19 CNS; 6.63% (active) in the experiment with U251 CNS; 42.2% in the experiment on PC-3 prostate. In addition, the growth with SK-MEL-5 melanoma is 32.7%; with UACC-62 melanoma, 19.2%; in the experiment with LOX IMVI melanoma, -75.6% (active); in the experiment on SK-MEL-28 melanoma it was 45.6%; in the experiment with SK-MEL-2 melanoma, 62.5%; in the experiment on EKVX NSCLC it was 53.9%. Moreover, the growth in the experiment on UO-31 renal is 36.9%; in the experiment on TK-10 renal it was 56.8%; with ACHN renal, 35.2%; in the experiment on CAKI-1 renal it was 30.3%; with A498 renal, 57.8%; with HL-60(TB) leukemia, 19.6%. In addition, in the experiment with CCRF-CEM leukemia, the growth was 29.7%.

These data come from PubChem BioAssay (NCI).
